Data from PubChem BioAssay AID1259343 (VanderVen Lab, College of Veterinary Medicine, Cornell …, 2017).
The campaign covered roughly 6,200 compounds. About 2,900 (47%) were called active. Cut-off read from the data, not from the text of the source: active = inhibition above about 50%; inactive = the rest. So high a share suggests a set chosen from earlier hits. The list shows a part of the results.

Assay: Mycobacterium tuberculosis growth inhibition, primary screen (AID 1259343)
Settings: inhibition: at 10 µM, active compounds read high; outcome: 10 uM

Structure (SMILES) | inhibition
S=C(Nc1cccc(I)c1)NC1CCCCC1 | 93.2% (active)
CCCCNC(=S)NN=Cc1cccs1 | 103% (active)
Nc1ccccc1Sc1c[nH]c2ccccc12 | 46.1% (inactive)
c1ccc2c(c1)oc1c(NC3CCCCC3)ncnc12 | -31.2% (inactive)
CCN(CC)CCNC(=O)c1cc(NC(=O)Nc2cccc(Br)c2)ccc1N1CCCCC1 | 39.5% (inactive)
CCOC(=O)CSc1ncnc2c1nnn2Cc1ccc(F)cc1 | -18.2% (inactive)
c1csc(-c2noc(CN3CCCC(c4nc5ccccc5o4)C3)n2)c1 (configuration not stated) | inactive
CC(NC(=O)c1cccnc1N1CCCCC1)c1ccc(C#N)cc1 (configuration not stated) | 4.4% (inactive)
O=S(=O)(Nc1cc2c(cc1Cl)OCO2)c1ccc(Cl)s1 | 101% (active)
O=C1NC(=S)C(=Cc2ccc(-c3nc4ccccc4s3)o2)S1 | 77.4% (active)
O=c1c2cnc(N3CCOCC3)nc2ccn1-c1ccc(Cl)c(Cl)c1 | 12.3% (inactive)
Brc1ccc(Cc2nnnn2CCn2cccn2)cc1 | 25.9% (inactive)
Cc1cc(=O)[nH]c(-n2nc(C3CC3)cc2NC(=O)c2c(F)cccc2F)n1 | 99.2% (active)
COc1cccc(Cc2nsc(Oc3ccc(CC(=O)O)cc3)n2)c1 | 88.3% (active)
O=c1c2c3c(sc2ncn1Cc1cccc2ccccc12)CCCC3 | 21.4% (inactive)
C=CCN=c1scc(-c2ccc(Cl)c(Cl)c2)n1N=Cc1cccnc1 | 68.1% (active)

Structure (SMILES) | inhibition
N#CC(C#N)=C(C=Cc1ccc(OC(F)F)cc1)C1CC1 | -8.38% (inactive)
CCc1cc(=O)[nH]c(-n2nc(C)cc2NC(=O)c2ccc(Br)o2)n1 | 101% (active)
Cc1cn2c3c(=O)n(CC(=O)C(C)(C)C)c(=O)n(C)c3nc2n1C1CCCC1 | -30.1% (inactive)
CCCc1cc(=O)[nH]c(-n2nc(C)cc2C)n1 | 6.1% (inactive)
Cc1nc2c(OCc3cc(Cl)cc(Cl)c3)cccn2c1N(C)Cc1cccs1 | 82.7% (active)
CC(NC(=O)COc1ccccc1)c1ccccc1Cl (configuration not stated) | 85.4% (active)
CC1=CC(=NNc2ncc(Cl)cc2Cl)CC(C)(C)C1 | -13.2% (inactive)
CCn1cnc2cc(-c3ccc(Cl)cc3)sc2c1=O | 29.3% (inactive)
N#Cc1ccc(CNc2ccc(F)cc2Cl)cc1 | -56.2% (inactive)
Clc1cccc(OCOCOc2cccc(Cl)c2)c1 | 1.77% (inactive)
CCCn1nnnc1NCc1cccn1C | 1.45% (inactive)
O=S(=O)(Nc1ccc(OC(F)(F)F)cc1)c1ccc(F)c(F)c1 | 16% (inactive)
CC(=NNC(=S)NC(C)C)c1ccc2c(c1)OCCO2 | 88.1% (active)
CN(C)S(=O)(=O)Oc1ccc(C(=O)c2ccccc2)cc1 | 51.1% (active)
O=C(CCc1nc2ccccc2o1)N1CC=C(c2ccccc2)CC1 | 29.9% (inactive)
O=c1c2cc(O)ccc2oc2ccc(O)cc12 | 87.5% (active)
